We go through 25 compounds from publication PMC4336329 (PLoS ONE, 2015).

Molecules are shown by their SMILES. Screen size: about 310,000 compounds; about 14,000 (4.5%) showed an effect of 50% or more. Effects have a minus sign here. The sample holds strong results, similar compounds and a random draw of the others, so the mix is not that of the screen.
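Note: peak tail current of the secondary pulse compared with the same well before compound.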

Sequence of human ether-à-go-go-related gene (hERG) potassium channel (Q12809 whole entry, looked up): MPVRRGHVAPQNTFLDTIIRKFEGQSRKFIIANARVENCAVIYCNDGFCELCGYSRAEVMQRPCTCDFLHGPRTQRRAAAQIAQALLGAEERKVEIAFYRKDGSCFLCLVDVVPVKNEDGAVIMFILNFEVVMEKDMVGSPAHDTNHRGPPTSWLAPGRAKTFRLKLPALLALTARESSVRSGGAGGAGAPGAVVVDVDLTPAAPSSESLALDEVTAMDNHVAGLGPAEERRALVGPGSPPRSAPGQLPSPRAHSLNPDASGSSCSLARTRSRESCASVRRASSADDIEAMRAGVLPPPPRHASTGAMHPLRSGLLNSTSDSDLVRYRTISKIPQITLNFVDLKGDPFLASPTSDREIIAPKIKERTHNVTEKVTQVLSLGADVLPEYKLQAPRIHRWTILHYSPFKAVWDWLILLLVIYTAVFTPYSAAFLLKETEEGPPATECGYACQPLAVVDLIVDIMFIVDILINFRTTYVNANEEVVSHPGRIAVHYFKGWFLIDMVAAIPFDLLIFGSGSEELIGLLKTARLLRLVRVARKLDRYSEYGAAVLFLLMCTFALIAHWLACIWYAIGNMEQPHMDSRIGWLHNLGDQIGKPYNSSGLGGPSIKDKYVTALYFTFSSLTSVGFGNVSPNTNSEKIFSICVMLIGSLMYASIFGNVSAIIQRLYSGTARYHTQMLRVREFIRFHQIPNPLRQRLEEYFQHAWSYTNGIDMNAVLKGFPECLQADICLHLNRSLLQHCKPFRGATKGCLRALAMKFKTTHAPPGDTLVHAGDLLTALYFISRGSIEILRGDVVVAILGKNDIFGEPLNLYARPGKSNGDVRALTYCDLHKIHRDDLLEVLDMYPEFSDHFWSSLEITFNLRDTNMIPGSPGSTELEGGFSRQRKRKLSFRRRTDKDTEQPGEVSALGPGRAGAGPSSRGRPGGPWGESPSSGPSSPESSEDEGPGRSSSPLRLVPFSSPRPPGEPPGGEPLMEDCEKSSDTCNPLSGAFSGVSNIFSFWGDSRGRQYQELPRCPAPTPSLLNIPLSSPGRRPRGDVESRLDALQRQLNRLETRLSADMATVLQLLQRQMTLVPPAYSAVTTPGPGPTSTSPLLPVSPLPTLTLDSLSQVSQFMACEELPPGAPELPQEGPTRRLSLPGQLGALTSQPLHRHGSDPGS

The assay has as its target human ether-à-go-go-related gene (hERG) potassium channel (human, UniProt Q12809). The assay is described as follows: primary screen, population patch clamp on CHO cells stably expressing hERG; higher = less effect of the substance.
On to `COc1ccc(CC(=O)NNC(=O)COc2ccc(Cl)cc2C)cc1S(=O)(=O)N1CCOCC1`, for which the “hERG current change (%, negative = inhibition) at 10uM” value is recorded as -36.1%.
With `CCOc1ccc2oc(C(=O)OCC(=O)NC3CCCC3)c(C)c2c1`, the “hERG current change (%, negative = inhibition) at 10uM” value is 11.1%.
With `O=C(CCN1CCN(CCO)CC1)Nc1cccc(Br)c1` the figure was -19%; with `COc1ccc(CNC(=O)COc2ccc(OC)cc2)cc1`, 13.8%.
In the case of `Cc1ccccc1NC(=O)CCN1CCN(Cc2ccccc2)CC1`, the “hERG current change (%, negative = inhibition) at 10uM” value came to -27.2%.
Take `CC1=CC=CC2=NC(=O)CC(C)(C(=O)N(CC(=O)NC3CCCC3)c3ccc(F)cc3)N12` (stereo not shown): the “hERG current change (%, negative = inhibition) at 10uM” value was 11.1%.
The result for `O=C(O)Cn1nnc2ccccc21` reads -3.4%.
With `CCOCCCN(C)C1CCN(C(=O)c2oc3ccccc3c2NC(=O)COc2ccc(F)cc2)CC1` the figure was -80.1%; with `CCCN1CNC(=S)N(c2cccc(C)c2)C1`, 17%; with `O=S(=O)(c1ccccc1)N1CCN=C1SCc1ccc(Cl)c(Cl)c1`, -2.01%.
Turning to `CCOC(=O)c1nnn2c1nc(N1CCOCC1)c1ccccc12`, the “hERG current change (%, negative = inhibition) at 10uM” value is recorded as -20.4%.
With `S=C(NCc1ccc2c(c1)OCO2)NC1CCN(Cc2ccccc2)CC1` the figure was 20.6%; with `CN1CCc2c(sc3c2C(=O)NC(/C=C\c2ccccc2)N3)C1` (stereo not shown), -58.6%; with `O=C(c1ccncc1)c1ccc(N2CCN(C3CC(=O)N(Cc4ccccc4)C3=O)CC2)cc1` (stereo not shown), -76.2%.
As for `Cn1c(=O)c2c(nc(CN3CCCCC3)n2CCCc2ccccc2)n(C)c1=O`, the “hERG current change (%, negative = inhibition) at 10uM” value was determined as -29.1%.
The result for `CC(=O)n1cc([C@H]2C=C(C(=O)N3CCOCC3)O[C@@H](OCCCCO)C2)c2ccccc21` reads -17.1%.
Regarding `Cc1cc(OCCCCNC(C)C)cc(C(C)C)c1.O=C(O)C(=O)O`, the “hERG current change (%, negative = inhibition) at 10uM” value was determined as -29.6%.
With `CC(Oc1ccc(Cl)cc1Cl)C(=O)Nc1ncccn1` (stereo not shown) the figure was -2.67%; with `CCOC(=O)N1CCC(N2CCCC(C(=O)c3cccc(OC(C)C)c3)C2)CC1` (stereo not shown), -76.8%.
For the compound `N=c1c2c3c(sc2nc2n1CCCCC2)CCCC3`, the “hERG current change (%, negative = inhibition) at 10uM” value is on record as -45.2%.
The result for `O=C(COc1ccccc1)NCCc1nc2ccccc2[nH]1` reads -6.21%.
With `CC1CCCN(S(=O)(=O)c2ccc3oc(=O)ccc3c2)C1` (stereo not shown) the figure was -19.4%.
With `Cc1cc(C(C)(C)C)oc1C(=O)OCC(=O)NC1CCCCC1` the figure was 0.649%; with `CNC(=O)NC(=O)COC(=O)c1ccc(-n2c(C)ccc2C)cc1`, -7.41%; with `COc1ccc(-c2c[n+]3c4n2CCCCC4=C(c2ccc(Br)cc2)C3)cc1.[Br-]`, -75.1%.
